Bioassay records deposited in PubChem BioAssay by National Center for Advancing Translational Sciences (NCATS).
Most compounds without a hit are left out; they make up all but 2.6% or so of the library.
Nrf2 block: blocks Nrf2 signaling; A549 ARE-Fluc reporter, luciferase luminescence, 18-24 h; Potency, µM (titrated, usually from 46 µM), actives largely listed as inhibitors; 360,000 tested, 2.1% active; further: nearly all actives have a fitted effect of over 60% in size
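Cells were seeded and rested 2 h, then exposed to compounds for 18-24 h. CellTiter-Fluor was read first as a viability measure. BugLite was added 15 min before the final luminescent read of ARE-luciferase activity in A549 cells.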
CCT modulator: cytosolic chaperonin activity modulation; AID 651819; activity change, % (test concentration not listed), hits read low; 360,000 tested, 0.3% active; purified chaperonin ATPase assay, HTRF ADP detection, 30 min; in the data active means activity change below about -30%
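Nucleotide hydrolysis assay: TRiC at 20–40 nM final (set by batch activity) with 10 uM ATP, 30 min at 37 °C, in presence of 76 uM compound. Detection by competitive ADP HTRF, 30 min ambient.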
AT treatment: potential ataxia-telangiectasia treatments restoring KAP-1 phosphorylation; F2112 A-T fibroblasts, KAP-1 phosphorylation AlphaLISA; neocarzinostatin DNA damage 30 min before lysis; Potency, µM (series often up to 57.5 µM), usual class: activators; 320,000 tested, 0.19% active; AID 485349; further: nearly all actives have a fitted effect of over 45% in size
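ATM-like activity read as KAP-1 phosphorylation via AlphaLISA donor/acceptor antibody pairs after lysis and 6 hr at 25C. Cells were ATM-null patient fibroblasts (F2112, hTERT), dosed 60 min, then exposed to the DSB inducer NCS for 30 min.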
TCR activator: activates T cell receptor signaling | primary human leukocytes, anti-CD3, IL-2 HTRF, 48 h | Potency, µM (series often up to 9.22 µM), hits mostly activators | 330,000 tested, under 10 active | AID 504894
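1) Mix primary human leukocytes, a-CD3 beads and compound. 2) Incubate 48 hr. 3) Add HTRF IL-2 reagents (a-IL-2-K, a-IL-2-d2).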
Nrf2 ARE act: activates Nrf2 signaling | AID 624171 | AREc32 ARE-luciferase reporter (MCF7-derived line), luminescence, 24 h | 410,000 tested, 0.31% active | Potency, µM (top dose mostly 46.1 µM), most hits filed as activators; further: nearly all actives have a fitted effect of over 65% in size
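AREc32 cells carrying an ARE-driven firefly luciferase, 1000 cells/well in OPTI-MEM with 5% FBS, dosed after overnight attachment and incubated 24 hr at 37 deg C. Steady-Glo luminescence read after 30 min at RT.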
A549 tox: counter-screen for Nrf2 inhibitors: cytotoxicity in A549 cells | A549 ARE-Fluc cells, CellTiter-Fluor viability, 18-24 h | Potency, µM (series often up to 46 µM), usual class: inhibitors | 390,000 tested, 0.16% active
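A549 ARE-Fluc cells in 5% FBS OPTI-MEM, 5000 cells/well, rested 2 h then exposed to compounds in concentration-response for 18-24 h at 37 °C. Viability by CellTiter-Fluor fluorescence (Ex 405/Em 525) after 30 min; luciferase luminescence (BugLite, 15 min, RT) read afterwards.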
Each line names hits and unclear results; the compound was inactive in the other large screens. Unless noted, the call rests on the fitted dose curve; in most records, active means well fitted curve in the direction sought with a large enough effect; inconclusive means small, poorly fitted or top-dose-only effect, or another doubt; inactive means no such curve, though single readings can be large; an effect the other way counts as inactive or inconclusive.

N=c1c2c(n(Cc3ccc(Cl)cc3Cl)c3c1CCC3)CCCC2	Nrf2 block 13µM, A549 tox inconclusive
Cc1ccnc(SCc2nc3ccccc3s2)n1	Nrf2 ARE act 13µM (no result: Nrf2 block)
Cc1ccccc1-c1nc(CS(=O)CC(=O)N2CCN(c3cc(Cl)ccc3C)CC2)c(C)o1 (centres undefined)	Nrf2 block inconclusive (no result: CCT modulator, AT treatment, TCR activator)
Cc1ccc(NC(=O)COc2ccc(-c3nn(C)c(=O)c4ccccc34)cc2)c(C)c1	Nrf2 block 18µM (no result: CCT modulator, AT treatment, TCR activator)
Nc1c(C(=O)NCc2ccco2)c2nc3ccccc3nc2n1Cc1ccc(F)cc1	AT treatment inconclusive, Nrf2 ARE act 18µM
COc1cccc(CN2C(=O)C3(SCC(=O)N3c3ccc(C)c(Cl)c3)c3ccccc32)c1 (centres undefined)	Nrf2 block inconclusive (no result: CCT modulator, AT treatment, TCR activator)
O=C1NCc2c1c1c3ccccc3[nH]c1c1[nH]c3ccccc3c21	Nrf2 block inconclusive (no result: CCT modulator, AT treatment, TCR activator, Nrf2 ARE act)
CCC1(OC(=O)CN)C(=O)OCc2c1cc1n(c2=O)Cc2cc3ccccc3nc2-1 (centres undefined)	Nrf2 block 0.58µM, A549 tox inconclusive
Fc1ccc(C[n+]2c(-c3ccccc3)cc(-c3ccccc3)cc2-c2ccccc2)cc1	Nrf2 block 18µM, A549 tox inconclusive
O=C(NCCSc1c(-c2ccc(F)cc2)[nH]c2ccccc12)c1ccc(S(=O)(=O)N2CCOCC2)cc1	Nrf2 block inconclusive (no result: CCT modulator, AT treatment, TCR activator)
COc1ccccc1N1CCN(C(=O)c2cc3c(-c4ccccc4F)nn(C)c3s2)CC1	Nrf2 block inconclusive (no result: CCT modulator, AT treatment, TCR activator)
C=C(C)Cn1c(-c2cccc([N+](=O)[O-])c2)n[nH]c1=S	Nrf2 block inconclusive
Cc1c(P(=S)(c2ccccc2)c2ccccc2)[n+]2ccccc2n1CCCc1ccccc1	Nrf2 block inconclusive (no result: CCT modulator, AT treatment, TCR activator, Nrf2 ARE act)
Nc1c(C(=O)OC2CCCCC2)c2nc3ccccc3nc2n1CC1CCCO1 (centres undefined)	Nrf2 block 23µM
CCN1CCN(c2nc3ccccc3s2)CC1	none
CCN(CC)c1ccc(/C=C2\C(=O)NC(=S)N(c3ccc(OC)cc3OC)C2=O)o1	A549 tox 13µM (no result: AT treatment)
O=C(O)/C=C/c1cccc(B(O)O)c1	Nrf2 block inconclusive (no result: CCT modulator, AT treatment, TCR activator, Nrf2 ARE act)
Oc1ccc(-[n+]2c(-c3ccccc3)cc(-c3ccccc3)cc2-c2ccccc2)cc1	none
Clc1ccc(C[n+]2c(-c3ccccc3)cc(-c3ccccc3)cc2-c2ccccc2)cc1	Nrf2 block 21µM, A549 tox inconclusive
COc1ccc(N2C(=O)/C(=C/c3ccc(N(C)C)o3)C(=O)NC2=S)cc1	A549 tox inconclusive
CC(C)(C)c1cc([N+](=O)[O-])cc(C(C)(C)C)c1O	Nrf2 block 18µM, A549 tox inconclusive
Cn1cccc1C(=O)OCC(=O)NCc1cccs1	Nrf2 block inconclusive
COc1ccc(C(=O)C2CCCN(Cc3cnc(C)s3)C2)c(OC)c1 (centres undefined)	Nrf2 block 21µM
COC(=O)[C@@H]1N=C(c2ccc(OC)cc2)O[C@]12C(=O)N(Cc1ccc(OC)cc1)c1ccccc12	CCT modulator -47 (no result: Nrf2 block, AT treatment, TCR activator, A549 tox)
COC(=O)C1=C(c2ccc(F)cc2OCc2ccccc2)C[C@@H]2CC[C@H]1N2C(=O)NCCOc1ccccc1Cl	Nrf2 block inconclusive, A549 tox inconclusive
Cc1ccc2c(c1)C(c1ccccc1)=NCC(=O)N2	none
CC[C@@]1(O)C(=O)OCc2c1cc1n(c2=O)Cc2cc3c(NC(=O)CN)cccc3nc2-1	Nrf2 block 2.6µM
CCOc1ccc(-c2cc(C)[n+](CCO)c(-c3ccc(OCC)cc3)c2)cc1	Nrf2 block 12µM
CCOc1ccc(-c2cc(C)[n+](CCc3ccc(OC)c(OC)c3)c(-c3ccc(OCC)cc3)c2)cc1	Nrf2 block inconclusive
O=C(Oc1ccccc1)N(c1ccccc1)c1ccccc1	AT treatment inconclusive
Cc1ccc2c(c1)C(c1ccccc1)=NCC(=O)N2C	Nrf2 block 9.2µM (no result: AT treatment)
Cc1cc(-c2ccccc2)cc(-c2ccccc2)[n+]1CCc1ccccc1	Nrf2 block inconclusive
